Data as given in ChEMBL document CHEMBL4513160, “CO-ADD screening of MMV (CH) - Small Polar Library”.
Among all 23,000 compounds or so, about 30 (0.1%) showed an effect of 50% or more. The list comes from a sample in which strong results are over-represented; it also holds similar structures and randomly drawn compounds. Potency and affinity values are given separately.

These compounds were tested on Pseudomonas aeruginosa. Settings: Concentration 300 ug.mL-1; ASSAY_TEST Inhibition of Bacterial Growth; detection method Absorption (OD600); MEDIA CAMHB; plate type 384well; NBS; CORNING #3640; time 18 hr.

Going from CSCc1noc(CN2CCC(=O)NCC2C)n1 (stereo not given) to Cc1noc(CN2CCN(S(C)(=O)=O)CC2)n1, the Inhibition falls from 2.5% to -16.86%.

Going from CCc1n[nH]c(=O)n1CC to CCOC(=O)c1nc(C)n(C)n1, the Inhibition falls from 16.77% to 10.82%.

First: O=C1C=CC(=O)N1C1CCCCC1
Second: NC(=O)c1cc(N2CCCC2)ccn1
The Inhibition of the first is higher: 14.45% for the first, -17.78% for the second.

Compared with O=C(c1cc(F)ccc1Br)N1CCNCC1, Fc1ccc2nc(N3CCCNCC3)oc2c1F is higher in Inhibition: -21.94% for the first, 33.45% for the second.

First: CNCc1ncc(C)c(OC)c1C
Second: CNC(=O)C(C)Sc1nccn1-c1ccc(OC)cc1 (stereo not given)
The Inhibition of the first is higher: 22.51% for the first, 17.22% for the second.

Going from CC(=O)NCc1ccc(C(=O)CSc2ccccn2)s1 to CC(=O)NCCCNCc1ccc(Br)c2cccnc12, the Inhibition rises from 23.63% to 29.22%.

First: CN(Cc1cccc(C#N)c1)C(=O)C1CC1
Second: N#Cc1cccc(CN2CCCC(O)C2)c1 (stereo not given)
The Inhibition of the first is higher: 11.31% for the first, 9.18% for the second.

First: CN(C)S(=O)(=O)NCc1ccc(Cn2ccnc2)cc1
Second: Cc1n[nH]cc1CNCc1ccc(-n2ccnc2)nc1
The Inhibition of the first is lower: -10.43% for the first, 0.04% for the second.

First: NC(=O)CCNCc1ccc(Cl)c2cccnc12
Second: NC(=O)C1(NCc2ccc(Br)c3cccnc23)CC1
The Inhibition of the first is higher: 17.51% for the first, 4.47% for the second.

Compared with OCc1cccc2ncccc12, N#Cc1ccc(NCc2ccccc2F)nc1 is higher in Inhibition: -43.09% for the first, 16.68% for the second.

Going from O=C(c1nnsc1-c1ccc(Cl)cc1)N1CCSCC1 to Clc1ccc(-c2noc(CN3CCCNCC3)n2)cc1, the Inhibition rises from -1.35% to 46.35%.

Going from CN(C)CCCC(=O)N1CCCC(CO)(CC2CC2)C1 (stereo not given) to CC1CCN(C(=O)CCN2C[C@H](C3CC3)[C@@H](N)C2)CC1, the Inhibition rises from -1.87% to 0.49%.

First: OC(CN1CCn2ccnc2C1)c1ccc(Cl)cc1 (stereo not given)
Second: CC(C)NC(=O)c1cn(Cc2ccc(Cl)cc2)nn1
The Inhibition of the first is lower: -6.36% for the first, 37.8% for the second.

Going from CSCCC(O)C(=O)NCCc1scnc1C (stereo not given) to CCCC(C)NC(=O)c1coc(C)n1 (stereo not given), the Inhibition rises from -25.65% to -6.54%.

Going from COCCN(Cc1ccccn1)C(=O)CC1CCNC1 (stereo not given) to COCCNCC(=O)Nc1cccc(CSC)c1, the Inhibition rises from -0.17% to 7.12%.

First: CN1CCOC[C@H]2CCN(C(=O)c3cccs3)C[C@H]21
Second: Cc1cc(C(=O)N[C@@H]2CCOC[C@H]2O)sc1C
The Inhibition of the first is lower: -22.95% for the first, 10.73% for the second.

Going from CN(CCNC(=O)c1cnc[nH]1)Cc1ccc(F)cc1 to COCCC(=O)c1ccc(F)cc1, the Inhibition falls from 37.03% to 19.26%.

Compared with CNC1(C(=O)OC)CCCCC1, CC(C)C(=O)NC1CCCNC1 (stereo not given) is higher in Inhibition: -2.18% for the first, -0.49% for the second.

Going from Cc1cc(NC(=O)CSCC(=O)N2CCC2)no1 to CCOC(=O)CNC(=O)N1CCn2cccc2C1C (stereo not given), the Inhibition falls from 7.6% to -25.66%.

Going from c1cc2c(cc1CNc1nnc(C3CC3)o1)OCCO2 to O=C(NCc1ccc2c(c1)OCCCO2)c1cscn1, the Inhibition rises from -5.88% to 14.64%.

First: O=C(CCCc1cn[nH]c1)N1CCc2ccccc2C1
Second: O=C(CCN1CCC(CO)CC1)Nc1ccccc1F
The Inhibition of the first is higher: 6.06% for the first, 3.62% for the second.

First: CCN(CC(C)C#N)C(=O)c1ccc(Br)o1 (stereo not given)
Second: CC(C)C[C@@H](N)C(=O)NCc1ccc2nsnc2c1
The Inhibition of the first is lower: -3.61% for the first, 6.42% for the second.

Going from COC(=O)[C@@H]1CCN[C@@H]1C(C)C to O=C(CC1CCCN1)c1ccco1 (stereo not given), the Inhibition rises from 12.69% to 24.64%.

Compared with C1CN(C2CCN(c3nnc(C4CC4)o3)CC2)CCS1, CCCc1nnc(N2CCC3(CC2)OCC(C)O3)s1 (stereo not given) is lower in Inhibition: 8.74% for the first, -23.27% for the second.

First: C=C(C)CNC(=O)Nc1cccc(N2CCNC2=O)c1
Second: CCS(=O)(=O)NC1CCN(C(=O)c2cccc(F)c2)C1 (stereo not given)
The Inhibition of the first is lower: -38.18% for the first, 13% for the second.

Going from CCc1ccc(CN(CCO)Cc2nccn2C)nc1 to CCCn1cnnc1CNCC(=O)Nc1cnccn1, the Inhibition rises from -17.17% to 7.89%.

Going from Fc1ccc2[nH]cnc2c1 to O=c1ccoc2ccc(F)cc12, the Inhibition falls from 26.41% to 24.86%.

Compared with CNCCC1CCCO1 (stereo not given), CCc1nc(CNC(=O)C2CCCO2)cs1 (stereo not given) is lower in Inhibition: 6.91% for the first, 6.65% for the second.

Going from CNC1CC(=O)N(Cc2ccccc2)C1=O (stereo not given) to NC1CC(=O)Nc2ccccc21 (stereo not given), the Inhibition rises from -1.73% to 18.18%.

Compared with CC1(C)C[S+]([O-])CCN1C(=O)c1cccc(F)c1Cl (stereo not given), CCC(c1ccc(F)cc1)N1CC[S+]([O-])CC1 (stereo not given) is lower in Inhibition: 17.16% for the first, 11.41% for the second.

First: CCN(CC)C(=O)[C@@H]1C[C@@H](N)CN1C(=O)CS(C)(=O)=O
Second: CCn1nc(C)c(CN2CCCCC(N)C2)c1C (stereo not given)
The Inhibition of the first is lower: 7.51% for the first, 14.9% for the second.

Compared with Nc1ncn(S(=O)(=O)c2ccccc2)n1, NS(=O)(=O)N(Cc1cccnc1)Cc1ccco1 is higher in Inhibition: -6.3% for the first, 8.52% for the second.

Going from CC(O)C(=O)NC(N)=O (stereo not given) to CNC(=O)NC(=O)C(C)N1CCN(c2nccs2)CC1 (stereo not given), the Inhibition falls from 10.69% to 0.51%.

Compared with O=C(Cc1ccsc1)N[C@@H]1CCOC[C@H]1OCCO, O=C(Cc1cccc(O)c1)NCCn1cc(Cl)cn1 is lower in Inhibition: 1.98% for the first, -17.42% for the second.

Going from c1ccc(C2=NN=C(NC3CC3)SC2)cc1 to COc1cc(C(=O)N[C@@H]2CC[C@@H](N)C2)ccc1F, the Inhibition rises from 6.85% to 12.15%.

First: N[C@@H]1CCOc2c(F)ccc(F)c21
Second: NC1CCCc2c(F)cccc21 (stereo not given)
The Inhibition of the first is higher: 32.11% for the first, 23.88% for the second.

First: CC(Sc1ccccc1Cl)C(=O)NCC(=O)N(C)C (stereo not given)
Second: NC(=O)C1=NOC(CNCc2ccccc2Cl)C1 (stereo not given)
The Inhibition of the first is lower: 4.5% for the first, 23% for the second.

First: CCS(=O)(=O)c1cncnc1N
Second: Cc1n[nH]c(C)c1NC(=O)C(C)CN (stereo not given)
The Inhibition of the first is higher: 19.95% for the first, 18.11% for the second.

Compared with Cc1noc(C)c1CCC(=O)NC(C)c1ccccn1 (stereo not given), Cc1cc(C)cc(NC(=O)CNCCCO)c1 is higher in Inhibition: -45.2% for the first, 5.1% for the second.

Compared with Cc1cc(C)cc(N2CCNCC2=O)c1, N[C@H]1CCCNC1=O is higher in Inhibition: 2.16% for the first, 19.57% for the second.

Compared with COc1ccc2[nH]c(CCCN)nc2c1, CN(Cc1ccc2c(c1)OCO2)C(=O)c1cncs1 is lower in Inhibition: 28.12% for the first, 25.32% for the second.

Compared with Cc1noc(CN(C)CCC2CCOCC2)n1, CCN1CCCC1CNC(=O)c1c[nH]nn1 (stereo not given) is higher in Inhibition: -10.62% for the first, 16.01% for the second.

In the case of Cn1cnnc1CCNC(=O)c1cc(Cl)c(Cl)n1C, the Inhibition is reported as 15.17%.
